VACV mCherry inh – qHTS for Stage-Specific Inhibitors of Vaccinia Orthopoxvirus: mCherry Reporter Primary qHTS. Potency, µM (doses to about 36.5 µM), for inactives: at the highest dose activity change, negative = inhibition, hits mostly inhibitors. hit rate 0.63% among 310,000. AID 720579, 2013. Vaccinia virus mCherry reporter infection, fluorescence; calls by dose curve; tested in A549 cells; also: % is scaled to controls: 0 for no effect and ±100 for the full control effect; nearly all actives have a fitted effect of over 35% in size
NS1 inh – qHTS Assay for Inhibitors of Influenza NS1 Protein Function; Potency, µM (top dose mostly 46.1 µM), without a hit: at the highest dose activity, positive = more growth; hit rate 0.4% among 270,000; calls by dose curve; also: actives are rising curves; nearly all actives have a fitted effect of over 50% in size
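OD600 was taken as the measure of yeast growth restored by compound in an NS1-expressing S. cerevisiae strain. Cells had been washed out of glucose medium and diluted 1:100 into galactose -URA medium, pH 6.0.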
HCV inh – qHTS Assay for Inhibitors of Hepatitis C Virus (HCV) | AID 651820, 2012 | Huh7.5.1 HCVcc-Cre infection, luciferase reporter, 44 h | Potency, µM (titrated, usually from 41.8 µM), for the others: at the highest dose activity change, negative = inhibition, usual class: inhibitors | hit rate 3.4% among 340,000; also: % is scaled to controls: 0 for no effect and ±100 for the full control effect
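Antiviral activity was scored by luciferase reporter output from cells infected with HCVcc-Cre (~0.5 moi) in presence of compound, 44 h infection period, cells seeded 1,000/well 4 h prior.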
Pf growth 48h – Primary qHTS for delayed death inhibitors of the malarial parasite plastid, 48 hour incubation | P. falciparum luciferase growth in erythrocytes, 48 h | Potency, µM (series often up to 28.7 µM), inactives show at the top dose activity change, negative = inhibition, actives largely listed as inhibitors | hit rate 5.9% among 310,000; also: % is scaled to controls: 0 for no effect and ±100 for the full control effect
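First compound was added to culture medium, then infected red cells at 0.1% parasitemia and 2% hematocrit (final). After incubation at 37 C under 5% CO2, luciferase detection reagent was dispensed and light output recorded.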
Vaccinia Venus – qHTS for Stage-Specific Inhibitors of Vaccinia Orthopoxvirus: Venus Reporter Primary qHTS | Vaccinia virus Venus reporter expression, fluorescence | Potency, µM (series often up to 36.5 µM), without a hit: at the highest dose activity change, negative = inhibition, hits mostly inhibitors | hit rate 0.46% among 330,000; calls by dose curve; tested in A549 cells; also: % is scaled to controls: 0 for no effect and ±100 for the full control effect; nearly all actives have a fitted effect of over 30% in size
Pf growth 96h – Primary qHTS for delayed death inhibitors of the malarial parasite plastid, 96 hour incubation | P. falciparum luciferase reporter growth, 96 h | Potency, µM (highest dose often 28.7 µM), inactives show at the highest dose activity change, negative = inhibition, hits mostly inhibitors | hit rate 6.9% among 320,000 | AID 504834, 2011; also: % is scaled to controls: 0 for no effect and ±100 for the full control effect
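96 h incubation, 37 C, 5% CO2, of luciferase-reporter P. falciparum-infected RBCs (2% hematocrit, 0.05% parasitemia final) with test compounds; endpoint luminescence.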
Active calls of the source: *; i = inactive; ? = inconclusive; . = no result shown; [ ] = remark or other dose. The list is not random: actives were taken first. Their share in the collection is about 11%. Unless noted, calls follow the shape of the dose curve; as a rule, active = well fitted inhibition curve with a large enough effect; inconclusive = small, poorly fitted or top-dose-only effect, or another doubt; inactive = no such curve, though single readings can be large or run the other way. Potency is read from the fitted curve at half-maximal effect.

SMILES | VACV mCherry inh | NS1 inh | HCV inh | Pf growth 48h | Vaccinia Venus | Pf growth 96h
O=C(Nc1ccc(S(=O)(=O)Nc2cnc3ccccc3n2)cc1)c1ccc(F)cc1 | i | . | -20.5% | . | -1.8% | .
CC1(C)C[C@H]2C3=CCC4[C@@]5(C)CC[C@H](O)C(C)(C)C5CC[C@@]4(C)[C@]3(C)[C@@H](O)[C@@H](O)[C@@]2(CO)[C@@H](O)[C@@H]1O (some centres not stated) | ? | . | 6.9% | . | -28.8% | .
CCc1nnc(NC(=O)CSc2nnc(CNC(=O)c3ccccc3)o2)s1 | i | . | . | . | -12.9% | .
COc1cc(OC)c2c(-c3ccccc3)cc(=O)oc2c1C(CC(=O)N1CCN(c2ccccc2)CC1)c1ccc(N(C)C)cc1 (configuration not stated) | ? | 1.5% | ? | ? | -18.6% | ?
Nc1ncnc2c1ncn2[C@@H]1O[C@H](CO)[C@@H](O)[C@@H]1O | ? | . | 11.2% | . | -22.8% | .
CCN1CCN(C2=C(NS(=O)(=O)c3ccccc3)C(=O)c3ccccc3C2=O)CC1 | . | 8.0% | 11.2µM* | 5.86µM* | . | 2.94µM*
O=C(COc1ccccc1Cl)Nc1ccc(Cl)cn1 | . | -16.2% | -0.1% | 187.9% | . | 10.4µM*
COCCN(C(=S)Nc1cccc(OC)c1)C1CCN(C(C)C)CC1 | i | -8.4% | 0.8% | 0.5% | -16.3% | 13.1µM*
CC1(C)Cc2c(C#N)c(SCCC#N)nc(N3CCOCC3)c2CO1 | -13.2% | 4.1% | -29.6% | ? | -3.4% | ?
COc1cc(CN(C)CC2CCCN(CCc3ccc(F)cc3)C2)c(Cl)cc1O (configuration not stated) | . | 18.8% | ? | 11.7µM* | . | ?
O=C(CCCCn1c(=O)c2ccccc2n(CC(=O)Nc2ccc(F)cc2)c1=O)NCc1ccco1 | . | 4.3% | -22.7% | 11.7µM* | -11.3% | ?
O=C(CCS(=O)(=O)c1ccc(Br)cc1)NCc1ccc(F)cc1 | . | 0.4% | 16.9% | 40.7% | . | 10.4µM*
O=C(NCc1cccs1)C1CCCN(c2nc3ccccc3o2)C1 (configuration not stated) | . | -36.4% | -22.9% | ? | . | 5.22µM*
CN(C)CC/C=C1/c2ccccc2CS(=O)(=O)c2ccccc21 | -6.4% | . | 7.2% | . | -1.0% | .
COc1ccccc1/C=C(/NC(=O)c1ccc(Cl)cc1Cl)C(=O)O | i | 2.1% | 22.9% | 19.8% | 1.2% | 8.28µM*
Cn1nnnc1Sc1ncnc2scc(-c3ccccc3C(F)(F)F)c12 | . | . | . | 13.1µM* | . | 7.38µM*
COC(=O)C1=C(CN2CCc3ccccc32)NC(=O)NC1c1cc(C)ccc1C (configuration not stated) | . | ? | ? | 10.4µM* | -20.5% | .
Cc1ccc(-c2nn(-c3ccccc3)cc2CO)cc1 | ? | -4.2% | -2.1% | 85.8% | -23.4% | 20.0%
CN(C)CCOC(=O)c1cccc(Br)c1 | . | 3.1% | 6.2% | . | 6.2% | 74.6%
Cc1ccccc1-c1nc(S(=O)(=O)c2ccc(Cl)cc2)c(NCCN2CCOCC2)o1 | ? | -7.7% | ? | ? | ? | .
COCCN(C(=S)Nc1ccc(OC)cc1)C1CCN(C(C)C)CC1 | -15.9% | -0.7% | -2.6% | -4.0% | -10.8% | 11.7µM*
O=C(NCc1ccccn1)c1cc(-c2ccncc2)nc2ccccc12 | -16.0% | . | ? | ? | -11.3% | ?
CCOC(=O)c1cc(C)sc1NC(=O)CSC1=NCCS1 | -24.4% | -21.1% | ? | ? | ? | 9.28µM*
Cc1ccc(C(=O)N/C(=C\c2cn(C)c3ccccc23)C(=O)OCCN(C)C)cc1 | -14.4%[7.34 µM] | 1.5% | -10.6% | 46.4% | -1.8%[7.34 µM] | 82.6%
Cc1ccc(C(=O)/C=C/c2cn(CC(O)CN3CCOCC3)c3ccccc23)cc1 (configuration not stated) | -14.9% | 9.1% | ? | ? | -27.8% | 11.7µM*
